Rows were chosen to be rich in hits. Some 11% of all compounds tested hit in one or more screens of this group.
PNC inhibitor: inhibitors of perinucleolar compartment assembly | activity change (PNC), negative = inhibition, % at 10 µM | PC3M PTB-GFP, PNC prevalence imaging, 16 h; hits give low values | 3.1% of 140,000 active;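 active = readout at or below -70, meaning at least 70% loss of cells showing the perinucleolar compartment, a nuclear body marking cancer cells; inconclusive = readout between -30 and a set limit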;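 note: plate controls were DMSO wells for no effect and camptothecin positive control wells for full effect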
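PC3M cells stably expressing PTB-GFP, 750–1000 cells/well, treated 16 h at 37 °C with compound (23 nl of library stock), in duplicate. After paraformaldehyde fixation and Hoechst stain, imaged at 20x; PNC prevalence scored by image analysis.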
HTT ATP protect: cytoprotection in Huntington HTT-Q103 PC12 cell model. 0.14% of 230,000 active. PC12 HTT-Q103 induced, cytoprotection, ATP luminescence, 40 h. Potency, µM (top dose mostly 56.4 µM), for inactives: cytoprotection (ATP increase), actives largely listed as activators; active = well fitted curve in the direction sought with a large enough effect; inconclusive = small, poorly fitted or top-dose-only effect, or another doubt; inactive = no such curve, though single readings can be large; an effect the other way counts as inactive or inconclusive; note: potency is the fitted concentration of half-maximal effect; % of control where 0% means no effect; nearly all actives have a fitted effect of over 45% in size
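Quantitative HTS on tebufenozide-induced (100 nM) PC12 cells expressing HTTQ103 exon 1–GFP; compounds tested as a concentration series; survival measured via cellular ATP.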
ALDH1A1 block: blocks purified human ALDH1A1 activity; 7.3% of 220,000 active; Potency, µM (doses to about 75.3 µM), without a hit: at the top dose activity, negative = inhibition, hits mostly inhibitors; Purified ALDH1A1, NADH fluorescence, propionaldehyde substrate; P00352;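 note: potency is the fitted concentration of half-maximal effect; plate controls were no enzyme wells and a reference inhibitor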
HPGD inh: HPGD (human) dehydrogenase inhibition | P15428 | purified HPGD, NADH fluorescence kinetic, PGE2 substrate | Potency, µM, inactives show at the top dose activity change, negative = inhibition, most hits filed as inhibitors | 4.3% of 150,000 active | AID 894; note: potency is the fitted concentration of half-maximal effect; % is set by controls: 0 for no effect and ±100 for the full control effect
Target sequence (P15428 whole entry, looked up): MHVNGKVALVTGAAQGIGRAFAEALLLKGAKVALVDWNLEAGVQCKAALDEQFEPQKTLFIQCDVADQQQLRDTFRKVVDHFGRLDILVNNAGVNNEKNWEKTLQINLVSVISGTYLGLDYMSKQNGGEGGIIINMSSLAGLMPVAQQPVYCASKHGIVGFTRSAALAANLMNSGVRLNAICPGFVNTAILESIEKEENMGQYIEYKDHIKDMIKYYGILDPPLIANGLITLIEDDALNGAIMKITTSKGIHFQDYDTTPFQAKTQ
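20 nM HPGD preincubated 15 min at room temperature with compound in 50 mM Tris-HCl pH 8, 0.01% Tween 20. Started with 1 mM NAD+ and 30 uM prostaglandin E2; NADH fluorescence (360/450 nm) read 5 times over 30-s intervals, last minus first.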
HttQ103 aggreg: inhibitors of mutant huntingtin aggregate formation in PC12 cells; PC12 HttQ103-GFP aggregates, Acumen cytometry, 40 h; Potency, µM (doses to about 46.1 µM), for the others: at the top dose activity change, negative = inhibition, most hits filed as inhibitors; 1.1% of 220,000 active; active = well fitted curve in the direction sought with a large enough effect; inconclusive = small, poorly fitted or top-dose-only effect, or another doubt; inactive = no such curve, though single readings can be large; an effect the other way counts as inactive or inconclusive; note: potency is the fitted concentration of half-maximal effect; % is set by controls: 0 for no effect and ±100 for the full control effect; nearly all actives have a fitted effect of over 60% in size
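Ecdysone-promoter PC12 model expressing HTT exon 1 Q103 fused to GFP, induced by tebufenozide at 100 nM final. Compounds titrated; aggregates sized 1–25 µm scored on a 488 nm laser cytometer.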
RGS12 GoLoco inh: RGS12 GoLoco-Gai1 interaction inhibition; P63096; Gai1:RGS12 GoLoco peptide FP, rhodamine, 10 min; Potency, µM (highest dose often 61.6 µM), inactives show at the highest dose activity, negative = inhibition, usual class: inhibitors; 0.44% of 230,000 active; AID 880; active = well fitted inhibition curve with a large enough effect, not every such curve was filed as active; inactive = no such curve, though single readings can be large or run the other way; note: potency is the fitted concentration of half-maximal effect; % is set by controls: 0 for no effect and ±100 for the full control effect; nearly all actives have a fitted effect of over 30% in size
Target sequence (P63096 whole entry, looked up): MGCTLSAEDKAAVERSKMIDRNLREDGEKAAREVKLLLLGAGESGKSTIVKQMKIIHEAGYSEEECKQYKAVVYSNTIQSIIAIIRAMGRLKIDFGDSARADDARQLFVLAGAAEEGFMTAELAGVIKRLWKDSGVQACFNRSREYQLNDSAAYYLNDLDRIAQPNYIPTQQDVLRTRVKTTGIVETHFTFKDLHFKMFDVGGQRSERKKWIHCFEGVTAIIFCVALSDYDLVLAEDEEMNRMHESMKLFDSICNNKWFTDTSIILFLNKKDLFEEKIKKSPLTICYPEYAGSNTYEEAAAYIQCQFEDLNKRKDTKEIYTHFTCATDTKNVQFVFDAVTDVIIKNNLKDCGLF
Active calls of the source: *; ? = inconclusive; / = no result shown; [ ] = another dose, or the depositor's remark. Unless noted, calls come from the whole dose curve; as a rule, active = well fitted inhibition curve with a large enough effect (not every such curve was filed as active); inconclusive = small, poorly fitted or top-dose-only effect, or another doubt; inactive = no such curve, though single readings can be large or run the other way.

SMILES	PNC inhibitor	HTT ATP protect	ALDH1A1 block	HPGD inh	HttQ103 aggreg	RGS12 GoLoco inh
O=C(NCc1cccnc1)/C(=C/c1ccc(-c2cccc(Cl)c2)o1)S(=O)(=O)c1ccccc1	18	-87%	13µM*	-20%	?	-1%
COc1ccc(CC2NCCC3(O)CCCCC23)cc1 (stereo not drawn)	-7	-7%	16µM*	-19%	-7%	0%
Cc1ccc(S(=O)(=O)N(CC(=O)O)Cc2cccc(C)c2)cc1	/	/	-3%	4%	/	/
COC(=O)c1cc(NC(=O)CSC2=NCCS2)cc(C(=O)OC)c1	/	-29%	13µM*	/	28%	20%
COc1ccc(CCNC(=O)C2CCN(S(=O)(=O)c3ccc(OC)c(OC)c3)CC2)cc1	23	-3%	-1%	0%	8%	7%
O=S(=O)(CCSc1nc2ccccc2o1)c1nc2ccccc2s1	?	?	0.28µM*	-3%	?	9%
O=C(CCN1CCOCC1)c1ccc2c(c1)OCCO2	-11	13%[10 µM]	0.45µM*	-25%	?	-5%
CN(C)/C=C1/C=C(c2ccccc2)OC1=O	37	-14%	?	-11%	14%[9.22 µM]	12%
C[C@H](O/N=C1/[C@H]2O[C@@H]2[C@@H](O)[C@H]2[C@H]1CCn1c(=O)n(-c3ccccc3)c(=O)n12)c1cn([C@H](CO)Cc2ccccc2)nn1	/	14%[10 µM]	-1%[13.5 µM]	/	/	/
COc1ccc(-c2nc3cnc(N4CCOCC4)nc3n(C3CC3)c2=O)cc1	/	-9%	?	/	/	3%
CCOC(=O)c1sc2nc(N3CCOCC3)c3c(c2c1N)CCN(C)C3	-1	0.63µM*	?	?	/	-14%
CN1CCN(Cc2ccc(OCc3ccccc3)cc2)CC1	-86*	-15%	-5%	0%	4%	3%
O=[N+]([O-])c1cc(C(F)(F)F)ccc1N1CCC(O)CC1	/	19%[10 µM]	11µM*	/	-6%[9.22 µM]	7%
Cn1c(N/N=C/c2c[nH]c3ccccc23)nc2ccccc21	15	-83%	16µM*	?	-9%	1%
CCOC(=O)c1c(NC(=O)C2CC2)sc(C)c1CC	-24	/	22µM*	?	-24%	27%
Cc1cc2cc(CNC(=O)c3ccc(S(=O)(=O)N4CCCC4)cc3)ccc2n1C	?	9%[10 µM]	20µM*	-6%	-1%	-84%
CCc1ccc(C(=O)NC(=S)Nc2ccc3c(c2)OCCO3)cc1	12	20%[10 µM]	18µM*	-15%	7%	6%
Cc1ccc(S(=O)(=O)N2c3ccccc3OCC2C(C)(C)C)cc1 (stereo not drawn)	-100*	-16%[10 µM]	10%	-10%	-24%	-6%
O=C(NNC(=O)c1ccccc1-n1cccc1)c1ccc(Cl)cc1Cl	41	5%	3%	-8%	2%	10%
CCN1C(=O)c2cccc3c(S(=O)(=O)N(C(=O)c4ccncc4)c4ccc(OC)cc4)ccc1c23	-85*	/	?	?	?	-3%
CC(=O)c1noc(C)c1C(=O)Nc1nccs1	-93*	11%	-7%	1%	16%	29%
CC(=O)C1=C(C)NC(=S)NC1c1cc([N+](=O)[O-])ccc1O (stereo not drawn)	/	12%[10 µM]	/	/	7%[9.22 µM]	0%
COc1ccc(Nc2nc(N)c([N+](=O)[O-])c(N3CCOCC3)n2)cc1	/	2%[10 µM]	/	/	-7%[9.22 µM]	6%
O=C(COc1ccc(NS(=O)(=O)c2ccc(F)cc2)cc1)N1CCOCC1	/	6%[10 µM]	1%	/	9%[9.22 µM]	-9%
COc1ccc(-c2cc(C(=O)OC(C)C(=O)Nc3c(C)n(C)n(-c4ccccc4)c3=O)c3ccccc3n2)cc1 (stereo not drawn)	-86*	-16%[10 µM]	?	?	1%	-6%
SMILES	PNC inhibitor	HTT ATP protect	ALDH1A1 block	HPGD inh	HttQ103 aggreg	RGS12 GoLoco inh
COc1ccc(CN=C(Nc2ccccc2)SC2CC(=O)N(C)C2=O)cc1 (stereo not drawn)	24	/	-15%	-3%	1%	-1%
O=[N+]([O-])c1cc(-c2nc3nc4ccccc4nc3n2CCc2ccccc2)cc([N+](=O)[O-])c1	14	-22%[10 µM]	-9%	?	13%	5%
CC1(C)CC(=O)C(C=Nc2cccnc2)=C(O)C1	-4	-44%	7.9µM*	-5%	?	-23%
O=C(Nc1cccc(Cl)c1)Nc1nnc(CC2=CCCCC2)s1	-23	15%[10 µM]	6%	-6%	-9%	-1%
CC(=O)Nc1c(I)c(C(=O)N[C@H]2[C@@H](O)[C@H](O)[C@H](CO)O[C@@H]2O)c(I)c(N(C)C(C)=O)c1I	/	4%[40.3 µM]	11%[20.9 µM]	1%	17%[20.6 µM]	12%[21.6 µM]
Cc1cccc(C)c1OCC(=O)Nc1cccc(NC(=O)c2ccco2)c1	-119*	6%[0.074 µM]	?	-20%	3%	67%
Cc1sc2ncnc(N/N=C/c3ccccc3O)c2c1C	?	-73%[10 µM]	-3%	-19%	2.5µM*	3%
CCOC(=O)c1c(OCCO)nn(-c2ccccc2)c1N	/	-37%	-2%	/	-5%	4%
COc1ccc(CC(=O)Nc2ccc(C(N)=O)cc2)cc1	/	-11%[10 µM]	/	/	-10%[9.22 µM]	-7%
COCCN1C(=O)C(=O)/C(=C(/O)c2ccc(OCC(C)C)cc2)C1c1cccnc1 (stereo not drawn)	/	3%[0.074 µM]	/	/	/	/
COCCCN=C1NN=C(c2cc(C)n(Cc3ccco3)c2C)CS1	-108*	-50%[10 µM]	-11%	-10%	-1%	3%
NS(=O)(=O)c1ccc(NC(=S)NCc2ccco2)cc1	/	-2%[10 µM]	6.3µM*	/	-12%[9.22 µM]	-1%
COc1ccccc1CN(Cc1nc2ccccc2c(=O)[nH]1)C(=O)Nc1cccc(C)c1	17	-39%	?	-22%	12%[9.22 µM]	-12%
CC(/C=N/n1c(-c2cc(C)[nH]n2)n[nH]c1=S)=C\c1ccccc1	-22	-2%[10 µM]	-14%	10µM*	-7%	2%
O=C1c2ccccc2N[C@H](c2cc(Cl)cc(Cl)c2O)N1CCc1ccccn1	/	-10%[10 µM]	-3%[13.5 µM]	-10%	/	3%[14.2 µM]
CC1=NCCN1S(=O)(=O)c1cc([N+](=O)[O-])ccc1Cl	/	-26%	7.9µM*	/	6%	12%
Cc1cc(C)n2nc(C(=O)OCC(=O)Nc3ccc4c(c3)OC(F)(F)O4)nc2n1	13	-2%	15%	-5%	-6%	3%
CS(=O)(=O)Nc1ccc(C(=O)NCCSCc2ccccc2)cc1	/	-16%[10 µM]	11µM*	/	-14%[9.22 µM]	-15%
CS(=O)(=O)c1ccc(-c2nc(-c3ccc(F)cc3)c(-c3ccncc3)[nH]2)cc1	/	7%	?	/	/	8%
O=C1/C(=C/c2cccnc2)SC(=S)N1c1ccccc1	26	0%[10 µM]	?	-9%	1%	15%
COc1c(C(=O)Nc2ccc(Cc3ccncc3)cc2)ccc2ccccc12	16	/	?	-29%	13µM*	-15%
Cc1ccc(S(=O)(=O)Nc2nc3ccccc3nc2NCc2ccc3c(c2)OCO3)cc1C	3	14%[10 µM]	?	?	14%	4%
O=c1[nH]c(-c2ccccc2)cs1	?	/	15%	-1%	-11%	-3%

Assay outcomes deposited in PubChem by National Center for Advancing Translational Sciences (NCATS).
